Rows were chosen to be rich in hits. Some 9% of all compounds tested hit in one or more screens of this group.
HP1b binding inh: inhibitors of HP1-beta chromodomain binding to methylated histone tails; Potency, µM (top dose mostly 114 µM), for the others: at the highest dose activity change, negative = inhibition, hits mostly inhibitors; P83916; AlphaScreen HP1-beta / biotin-H3K9me3 peptide binding; hit rate 0.56% among 390,000; note: nearly all actives have a fitted effect of over 70% in size
Target sequence (P83916 whole entry, looked up): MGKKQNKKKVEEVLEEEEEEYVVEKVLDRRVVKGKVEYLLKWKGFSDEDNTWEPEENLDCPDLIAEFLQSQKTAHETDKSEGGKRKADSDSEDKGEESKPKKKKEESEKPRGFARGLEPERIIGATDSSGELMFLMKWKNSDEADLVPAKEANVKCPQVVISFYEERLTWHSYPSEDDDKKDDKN
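Compound inhibition of the preformed complex between 50 nM HP1-beta and 50 nM biotinylated H3K9me3 peptide was read by AlphaScreen. Buffer was PBS pH 7.4 with 0.01% Tween-20. Incubations ran 30 min at room temperature, with 10 ug/mL donor/acceptor beads.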
ALOX12 inh: ALOX12 (human) lipoxygenase inhibition. Potency, µM (titrated, usually from 108 µM), for inactives: top-dose activity change, negative = inhibition, actives largely listed as inhibitors. hit rate 1.1% among 580,000. AID 1671190. purified 12hLO, xylenol orange hydroperoxide absorbance; note: % is set by controls: 0 for no effect and ±100 for the full control effect
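Hydroperoxide product was detected by ferrous iron/xylenol orange as the 573 to 405 nm absorbance ratio. Arachidonic acid at 40 uM (final) was turned over for 30 min at room temperature by 150 nM human 12hLO, pH 7.0 Hepes buffer, after 15 min compound preincubation.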
JMJD2A Tudor: JMJD2A Tudor domain (human) inhibition. Potency, µM (highest dose often 114 µM), for inactives: at the highest dose activity change, negative = inhibition, usual class: inhibitors. AlphaScreen JMJD2A-Tudor / H3K4me3 peptide binding. O75164. hit rate 4.4% among 390,000; note: % is set by controls: 0 for no effect and ±100 for the full control effect; nearly all actives have a fitted effect of over 50% in size
PLK1 PBD block: inhibitors of human PLK1 polo-box domain binding | Plk1 PBD binding of FITC phosphopeptide, fluorescence polarization | P53350 | hit rate 2.8% among 360,000 | Potency, µM, for inactives: max response, negative = inhibition, usual class: inhibitors; note: series mostly up to about 57 µM; % is set by controls: 0 for no effect and ±100 for the full control effect; nearly all actives have a fitted effect of over 65% in size
G9a inh: inhibitors of human histone lysine methyltransferase G9a; G9a H3K9 monomethylation, AlphaScreen, 2 h; hit rate 8.8% among 350,000; AID 504332; Potency, µM (series often up to 102 µM), for the others: at the top dose activity, negative = inhibition, hits mostly inhibitors; Q96KQ7; note: % is set by controls: 0 for no effect and ±100 for the full control effect; nearly all actives have a fitted effect of over 75% in size
Target sequence (Q96KQ7 913-1193 limits assumed): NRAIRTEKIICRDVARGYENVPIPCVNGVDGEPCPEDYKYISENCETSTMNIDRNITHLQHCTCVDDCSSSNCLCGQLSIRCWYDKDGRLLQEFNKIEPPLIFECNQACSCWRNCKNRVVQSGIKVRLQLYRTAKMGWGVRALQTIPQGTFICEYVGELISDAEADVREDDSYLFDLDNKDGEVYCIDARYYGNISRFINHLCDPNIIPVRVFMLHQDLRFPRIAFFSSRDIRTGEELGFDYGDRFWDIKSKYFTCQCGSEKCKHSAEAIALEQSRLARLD
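G9a (20 nM) preincubated 15 min RT with compounds, then 500 nM biotinylated H3K9 peptide and 20 uM SAM added; 2 h RT reaction. Monomethyl-H3K9 product detected by AlphaScreen with anti-H3K9me1 antibody, streptavidin donor and anti-rabbit IgG acceptor beads.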
BAZ2B block: blocks human BAZ2B | AlphaScreen BAZ2B-H3K14Ac peptide displacement | Potency, µM (titrated, usually from 114 µM), for the others: at the top dose activity change, negative = inhibition, actives largely listed as inhibitors | Q9UIF8 | AID 504333 | hit rate 4.4% among 360,000; note: % is set by controls: 0 for no effect and ±100 for the full control effect; nearly all actives have a fitted effect of over 60% in size
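Compounds, titrated to a top concentration of 110 uM, were incubated 30 min at room temperature with preformed BAZ2B/acetyl-K14 H3 peptide complex (50 nM each). Proximity signal was measured by AlphaScreen after 20 min with beads.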
Numbers without * were called inactive; ? = inconclusive; nt = no result shown; [ ] = remark or other dose. Calls come from the whole dose curve; as a rule, active = well fitted curve in the direction sought with a large enough effect; inconclusive = small, poorly fitted or top-dose-only effect, or another doubt; inactive = no such curve, though single readings can be large; an effect the other way counts as inactive or inconclusive. Potency is the fitted concentration of half-maximal effect.

SMILES | HP1b binding inh | ALOX12 inh | JMJD2A Tudor | PLK1 PBD block | G9a inh | BAZ2B block
COc1ccccc1Nc1nnc(SCc2nnc(-c3cc(OC)c(OC)c(OC)c3)o2)s1 | 6% | 5% | ? | -16% | 14µM* | -28%
O=C(c1ccc(S(=O)(=O)Cc2ccccc2F)c([N+](=O)[O-])c1)N1CCCCCC1 | -8% | 7% | -21% | -2% | ? | -25%
O=C(Nc1cccc(Cl)c1)Nc1ccccc1C(=O)O | 38% | -7% | -9% | -15% | ? | -11%
Cn1c(SCC(=O)NCCc2ccccc2)nnc1-c1ccco1 | -12% | 7% | 89µM* | ? | 12%[12.7 µM] | 4%
O=C(COc1cccc2cccnc12)N/N=C/c1ccccc1O | 97% | 12% | -33% | 3% | nt | -35%
COc1ccc(C2Cn3nnc(C(=O)NCc4ccc(F)c(Cl)c4)c3CO2)cc1 (stereo not given) | nt | 10% | nt | nt | nt | nt
c1coc(CNC2CCCCCCC2)c1 | -20% | ? | 50µM* | ? | 20µM* | 89µM*
Cc1cc(C)n2cc(CSc3nc4ccccc4[nH]3)nc2n1 | 35% | 9% | -4% | ? | 20µM* | -8%
Cc1ccc2nc(-c3ccc(O)c(O)c3)cn2c1 | ? | 18µM* | 22µM* | ? | nt | 50µM*
O=S(=O)(c1ccc(NC(=S)NCc2ccco2)cc1)N1CCCCC1 | -7% | ? | -31% | -14% | 56µM* | -38%
CCn1nc([N+](=O)[O-])c(C(C#N)c2nc3cc(C(F)(F)F)ccc3s2)c(Cl)c1=O (stereo not given) | 22µM* | ? | 28µM* | 24µM* | 11µM* | 11µM*
Cn1cccc1/C=C1\Cc2ccccc2C1=O | 21% | 0% | -10% | 1% | -8%[59 µM] | -26%
O=C(NCc1ccco1)c1ccc(Cn2cc([N+](=O)[O-])cn2)o1 | -4% | 14% | -5% | -9% | 19%[59 µM] | -4%
Cc1ccc(-n2c(SCCN)nnc2-c2cccc(C)c2)cc1 | 43% | -17% | -16%[11.4 µM] | -21% | 5%[59 µM] | 79µM*
O=C1NCCCC1C(=O)Nc1ccccn1 (stereo not given) | 55% | 0% | 9% | 0% | -1%[12.7 µM] | -5%
CC(=O)Nc1ccc(NCc2ccc(-c3ccccc3)cc2)cc1 | 7% | 30% | -24% | 9% | nt | nt
Cc1[nH]nc(Nc2ccc(C(C)C)cc2)c1[N+](=O)[O-] | -1% | ? | -35% | -7% | ? | -28%
COc1ccc(Cc2nc(-c3cccs3)no2)cc1OC | 36% | 6% | -2% | -17% | 50µM* | 0%
Cc1ccc(S(=O)(=O)Nc2ccccc2C(=O)OC(C)C(=O)Nc2ccc3ccccc3c2)cc1[N+](=O)[O-] (stereo not given) | -1% | -10% | -30% | -5% | 50µM* | -38%
CN(Cc1ccccc1)C(=S)Nc1ccc(OC(F)F)cc1 | 33% | -4% | 3% | -5% | -10%[59 µM] | 8%
CC(C)(C)c1ccc(-c2cc3ccccn3c2)cc1 | nt | 22µM* | nt | nt | nt | nt
Cn1cc(C(=O)NCCc2ccccc2)c(=O)c2cc(S(=O)(=O)N3CCOCC3)ccc21 | 11% | -1% | -31%[11.4 µM] | 30µM* | nt | nt
O=C(CNC(=O)c1cc2c(n(-c3ccccc3)c1=O)CCCC2=O)c1ccccc1 | 20% | 234% | 3% | -13% | nt | -6%
CCOc1cc(C(=S)N2CCOCC2)ccc1OC(=O)c1cccc(C)c1 | -6% | -10% | ? | -18% | ? | -36%
CCc1nnc(NS(=O)(=O)c2ccc(NC(=S)NC(=O)c3ccncc3)cc2)s1 | 9% | ? | ? | -17% | 50µM* | ?
SMILES | HP1b binding inh | ALOX12 inh | JMJD2A Tudor | PLK1 PBD block | G9a inh | BAZ2B block
COc1ccccc1Nc1nc(NCCCN(C)C)nc(N)c1[N+](=O)[O-] | -15% | -13% | ? | 6% | 50µM* | ?
COc1ccc(-c2nc3ccccc3s2)cc1NC(=O)COc1cccc(C)c1 | 27% | -14% | -7% | nt | 10%[59 µM] | -11%
COc1ccc(-c2csc(Nc3ccccc3)[n+]2CC(O)c2ccc([N+](=O)[O-])cc2)cc1 (stereo not given) | ? | ? | ? | -4% | 14µM* | ?
O=C(c1cccs1)N1CCN(CCCc2ccccc2)CC1 | 45µM* | ? | 3.2µM* | 3% | 32µM* | 79µM*
Cc1cc(C)cc(NC(=O)c2cccc(C(=O)Nc3cc(C)cc(C)c3)n2)c1 | 22% | 215% | 4.5µM* | -7% | ? | ?
CCC1Nc2ncnc(N3CCCCC3)c2N(Cc2ccc(Cl)cc2)C1=O (stereo not given) | 56% | ? | ? | -7% | nt | nt
O=C1NCCN2CC3(CCN(S(=O)(=O)c4cccs4)CC3)CC12 (stereo not given) | nt | 1% | nt | nt | nt | nt
O=C(NCCc1ccccc1)C(c1ccccc1)N(C(=O)c1csnn1)C1CC1 (stereo not given) | 7% | -12% | -12% | -15% | 10% | 5%
CN(C)S(=O)(=O)c1ccc(N2CCCC2)c(C(=O)Nc2ccc(C(N)=O)cc2)c1 | 24% | ? | -5% | -2% | 14%[0.501 µM] | 5%
CO/N=C(\C(=O)N[C@@H]1C(=O)N2C(C(=O)O)=C(COC(C)=O)CS[C@H]12)c1csc(N)n1 | nt | nt | nt | nt | 11µM* | nt
CCCCN(C)C(=O)c1cn(CC)c2nc(C)ccc2c1=O | 4% | 4% | -7% | -3% | -26% | 3%
O=[N+]([O-])c1cccc(N/N=C/c2cccc(O)c2O)c1 | -16% | 11µM* | -30% | -19% | 22µM* | ?
O=C1CC(c2ccco2)CC(O)=C1C=NCC1NCCc2ccccc21 (stereo not given) | 13% | ? | -21% | -8% | -24%[59 µM] | -6%
CN(C)CCCN(C(=O)C1=COCCO1)c1nc2ccc(Br)cc2s1 | 44% | ? | -10% | 0% | -23% | -19%
CC1CN(c2ccc(Oc3ccccc3)cc2)c2nc3c(c(=O)[nH]c(=O)n3C)n2C1 (stereo not given) | -14% | 0% | -14%[11.4 µM] | 27µM* | 18%[59 µM] | nt
